Screening data from PubChem BioAssay.
KKLEB tox: reduces viability of KKLEB cystic fibrosis airway cells. activity change (cytotoxicity), % at 5 µM. 0.36% of 360,000 active. KKLEB CF airway cells viability, ATPlite luminescence, overnight; stronger effect = lower value; cells stimulated with P. aeruginosa culture filtrate. AID 602141;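 active = corrected activity change at or below -50% at 5 µM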
CF NFkB block: cystic fibrosis NF-kB activation inhibition | 0.86% of 360,000 active | KKLEB NF-kB-GFP reporter, PAF-induced, GFP fluorescence overnight | inhibition, % at 5 µM;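 active = at least 50% inhibition at 5 µM, scaled per plate between neutral and stimulator controls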;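 also: PAF is a Pseudomonas aeruginosa culture filtrate used as stimulus; plate controls were PAF-stimulated DMSO wells for no effect and unstimulated DMSO wells for full effect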
Peg3 promoter: inhibitors of Peg3 promoter; HeLa PEG-Prom luciferase reporter, luminescence, overnight; 1.7% of 360,000 active; inhibition, % at 20 µM;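 active = inhibition of at least 50% at 20 µM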
TROY NFkB inh: inhibitors of TROY-dependent NF-kB signaling. Q293 LMP1-TROYcd NF-kB luciferase reporter, 4 h. inhibition, % at 10 µM. 0.98% of 360,000 active;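 active = compounds whose plate-normalised and pattern-corrected inhibition of the luciferase reporter signal at the single screening dose is 50% or more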
TWEAK Fn14 block: blocks TWEAK-Fn14 interaction in a reporter cell assay. TWEAK-stimulated Fn14 reporter cells, luciferase luminescence, 8 h. inhibition, % at 10 µM. 2% of 360,000 active. AID 1159606; in the data active = inhibition above about 50%
HIF-2a block: inhibitors of HIF-2a | 786-0 RCC cells HIF-2a reporter, luciferase luminescence, overnight | 0.72% of 360,000 active | inhibition, % at 18.8 µM;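 active = inhibition of the luminescence signal of 40% or more relative to plate controls, in a single-dose primary screen at 18.75 µM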
* hit, by the source's call; nt = not tested or not shown; ! = not confirmed by another sample. This is a sample that favours compounds with a hit; in the whole collection about 4% have one here.

SMILES	KKLEB tox	CF NFkB block	Peg3 promoter	TROY NFkB inh	TWEAK Fn14 block	HIF-2a block
Cc1ccc(S(=O)(=O)N(CC(=O)Nc2cccc(C(F)(F)F)c2)C(=O)N2CCN(C)CC2)cc1	2	-27	12	-4	-10	0
CN1CCN(c2ccc(S(=O)(=O)N3CCOCC3)cc2)CC1	-10	-3	4	0	6	5
O=C(Nc1cccc2c1CCCC2)c1ccc(Cl)c([N+](=O)[O-])c1	4	7	26	-22	13	15
CC(Oc1ccc(Cl)cc1Cl)c1nc(-c2ccc(NC(=O)c3ccccn3)cc2)no1 (stereo not given)	-50	23	-168	21	53*	-152
COc1ccc2c(c1)c1c(n2C)[C@@H]2CC=C(CO)[C@@H](C1)N2C	23	-15	1	2	8	1
COCCn1c(SCC(=O)Nc2ccc3c(c2)OCCO3)nc2c(c1=O)SC(C)C2 (stereo not given)	-18	4	-80	-42	-23	-146
C/C(CC(=O)Nc1cccc(Br)c1)=N\NC(=O)c1ccc(O)cc1O	3	6	3	-5	9	17
CCN1CCN(Cc2ccc(NC(=O)c3cc(NC(=O)C(=O)c4c[nH]c5ccccc45)cc(OC)c3)cc2C(F)(F)F)CC1	7	-2	94*	-4	76*!	-85
Cc1cc(-c2ccc(C)c(S(=O)(=O)N3CC(=O)Nc4ccccc43)c2)on1	2	-27	-16	-14	92*	5
O=C(/C=C/Nc1ccccc1)c1ccccc1	-12	4	-250	-23	37	-131
Fc1c(F)c(F)c(SCn2cc(Br)cn2)c(F)c1F	6	-1	0	6	0	4
COc1ccc(-[n+]2c(C)cc(/C=C3\Sc4ccccc4N3C)cc2C)cc1	-31	-82	115*	29	5	53*
CCCCNC(=O)c1ccc(Cn2c(=S)[nH]c3c([nH]c4ccc(OC)cc43)c2=O)cc1	-63*	60*	80*	22	-25	-13
Cc1[nH]c2ccccc2c1/C=N/NC(=O)C1CC1(c1ccccc1)c1ccccc1 (stereo not given)	-27	5	26	24	66*	-19
Cc1ccc(Cl)cc1S(=O)(=O)N1CCC(C(=O)NC2CCN(Cc3ccccc3)CC2)CC1	-5	-3	19	28	52*	16
Cc1ccc(N/N=C(\C#N)C(N)=S)cc1C	0	67*	-8	58*	62*	-80
CCCCSc1nc2sc3c(c2c(=O)[nH]1)CC(C)(CC)OC3 (stereo not given)	-3	2	-3	6	-7	-7
O=C(Nc1ccccc1N1CCCCC1)c1ccc(Cl)c([N+](=O)[O-])c1	0	-2	101*	-11	-18	17
CCN(CCNC(=O)c1ccc(C#N)cc1)c1cccc(C)c1	-10	-8	-3	-17	-8	4
COc1ccc(NC(=O)O[C@@H](C)[C@@H]2CN3CCc4c([nH]c5ccc(-c6ccc(OC)cc6)cc45)[C@@H]3C[C@@H]2N(C)C(=O)Nc2ccc(OC)cc2)cc1	-2	14	10	-9	-2	-15
CC(C)Nc1nc(Cl)nc(N(C#N)CN2C(=O)c3ccccc3C2=O)n1	0	0	95*	5	16	-11
O=C(Nc1ccc(Oc2c(F)c(F)c(F)c(F)c2F)cc1)OC1CCN2Cc3ccccc3N=C12 (stereo not given)	4	-19	109*	61*	37	22
CCCCSc1ncnc2c1ncn2C1CCCCO1 (stereo not given)	-11	12	-284	-13	20	-145
COc1ccc(S(=O)(=O)N2CCC(C(=O)NCC(=O)Nc3c(C)cccc3C)CC2)cc1OC	5	1	6	-3	-9	0
COc1ccc(-c2cnc3c(NC(C)=O)cc(-c4ccc(C(=O)NC5CC5)cc4)cn23)cc1OC	-13	46	36	7	-32	2
O=C(CSc1nc2ccccc2o1)Nc1nc2c(s1)CCCC2	3	-12	-34	0	89*	-9
NC(Cc1ccc(Cl)cc1)c1csc(Nc2ccc(C(=O)c3ccccc3)cc2)n1 (stereo not given)	8	9	97*	21	31	2
Cc1ccc(S(=O)(=O)NCC(C)n2cncn2)cc1 (stereo not given)	-5	-14	-4	-12	19	11
